The values below come from PubChem BioAssay (Tox21).

Test [1] concerns the target Progesterone receptor (Homo sapiens) (UniProt P06401). The test can be described thus: qHTS assay to identify small molecule agonists of the progesterone receptor (PR) signaling pathway (AID 1346784; calls by dose curve; note: nearly all actives have a fitted effect of over 30% in size). Put shortly:
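Cells (PR-UAS-bla HEK 293T, GripTite) were plated in assay medium containing 2% charcoal-stripped FBS and incubated 6 hr. Test compounds in DMSO were added for 16 hr at 37C. FRET substrate was then loaded for 2 hr at room temperature before fluorescence reading.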

The target is the same in test [2]. In words: qHTS assay to identify small molecule antagonists of the progesterone receptor (PR) signaling pathway (AID 1346795; active = well fitted inhibition curve with a large enough effect in the signal ratio in the repeat runs, not every such curve was filed as active; the % refers to the signal ratio). In a few lines: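 Antagonist mode: compounds tested against 1 nM (final) promegestone stimulation in HEK293T cells expressing PR-UAS-bla reporter, 16 hr at 37C, 5% CO2; beta-lactamase activity detected via B/G FRET substrate after 2 hr at room temperature.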
(In qHTS, concentration-response curves come from the screen itself.)

Test [3] in a line: qHTS assay to identify small molecule antagonists of the progesterone receptor (PR) signaling pathway - cell viability counter screen (AID 1346798). Note: series mostly up to about 92 µM; nearly all actives have a fitted effect of over 50% in size. In a few lines: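 Counter screen for cytotoxicity: viability of PR-UAS-bla HEK293T cells was measured with CellTiter-Glo luminescence following 16 hr compound exposure in the presence of R5020.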
A short description of test [4]: qHTS assay to identify small molecule agonists of the progesterone receptor (PR) signaling pathway - cell viability counter screen (AID 1346799; calls by dose curve; note: nearly all actives have a fitted effect of over 45% in size). Put shortly: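 Cells (PR-UAS-bla HEK293T) are plated at 3,000/well in 2% charcoal-stripped FBS medium, rested 6 hr, dosed and incubated 16 hr at 37C. CellTiter-Glo is then added and luminescence measured after 30 min at room temperature.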

Test [5] can be described thus: qHTS assay to identify small molecule antagonists of the TGF-beta/Smad signaling pathway - cell viability counter screen (AID 1346824). Note: nearly all actives have a fitted effect of over 50% in size. Put shortly:
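SBE-bla HEK 293T cells, incubated overnight, then compound plus 0.25 ng/mL TGF-beta1 (stock added) for 5 hr at 37 C. Viability was read in the same wells by CellTiter-Glo luminescence after 30 min at room temperature.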

Test [6] can be described thus: qHTS assay to identify small molecule agonists of the TGF-beta/Smad signaling pathway - cell viability counter screen (AID 1346829). Note: top concentration of the series differs between compounds; nearly all actives have a fitted effect of over 45% in size. In a few lines: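 Compound-treated SBE-bla HEK 293T cells (5 hr, 37 C) were assessed for viability with CellTiter-Glo in parallel with the reporter read.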
The nature of test [7]: qHTS assay to identify small molecule agonists of the TGF-beta/Smad signaling pathway (AID 1346859; active = well fitted activation curve with a large enough effect in the signal ratio in the repeat runs, not every such curve was filed as active; the % refers to the signal ratio; note: series mostly up to about 77 µM). In a few lines: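 Reporter line: HEK 293T with stably integrated SBE-controlled beta-lactamase. Compound exposure lasts 5 hr at 37 C and 5% CO2; substrate loading follows for 2 hr at room temperature, with emission read at 460 and 530 nm.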
Test [8] deals with Thyrotropin-releasing hormone receptor (Homo sapiens) (UniProt P34981). The test can be described thus: qHTS assay to identify small molecule antagonists of the thyrotropin-releasing hormone receptor (TRHR) signaling pathway (AID 1346877; active = well fitted inhibition curve with a large enough effect in the repeat runs, not every such curve was filed as active; note: series mostly up to about 51 µM). In a few lines:
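Intracellular calcium fluorescence, read kinetically every second over 3 min, reports TRH-evoked signalling in HEK293 cells carrying TRHR. Test compounds were added 5 min ahead of a 1 nM TRH challenge.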

Test [9] shares this target. In words: qHTS assay to identify small molecule agonists of the thyrotropin-releasing hormone receptor (TRHR) signaling pathway (AID 1346891; calls by dose curve;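 note: HEK293 cells expressing TRHR with calcium dye readout; series mostly up to about 58 µM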). Put shortly: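 Cells: TRHR-Hek293, seeded and incubated 18 h. Dye loading: 2 h at 37 °C. Compound added from DMSO stock by pin tool. Read-out: kinetic calcium fluorescence over 3 min.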
A short description of test [10]: Human pregnane X receptor (PXR) small molecule agonists, qHTS cell viability counter screen (AID 1346977). Note: nearly all actives have a fitted effect of over 50% in size. Put shortly: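 Cytotoxicity counter screen run in the same wells as the PXR luciferase assay, using PXR-Luc HepG2 cells in charcoal-stripped serum medium. Viability: CellTiter-Fluor fluorescence after 24hr compound treatment.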
The nature of test [11]: Caspase-3/7 induction in HepG2 cells by small molecules, qHTS assay (AID 1346978). Note: nearly all actives have a fitted effect of over 15% in size. In a few lines: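 Wild-type HepG2 cells, 2,000/well, settled 5 hr at 37 C and 5% CO2, then compound-treated for 17 hr; caspase-3/7 activity read by luminescent Caspase-Glo 3/7 after 30 min at room temperature.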
Test [12] can be described thus: Caspase-3/7 induction in CHO-K1 cells by small molecules, qHTS cell viability counter screen (AID 1346979). Note: nearly all actives have a fitted effect of over 35% in size. In a few lines: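 Cytotoxicity counter screen run in parallel with the caspase-3/7 assay: CHO-K1 cells, 16hr compound treatment at 37C, then CellTiter-Fluor for 1hr before fluorescence reading.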
Test [13] in a line: Caspase-3/7 induction in CHO-K1 cells by small molecules, qHTS assay (AID 1346980). Note: nearly all actives have a fitted effect of over 15% in size. In a few lines:
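Wild-type CHO-K1 cells exposed to compounds for 17hr at 37 C, 5% CO2. Caspase-3/7 activity then measured by Caspase-Glo 3/7 luminescence after 30min at room temperature.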

In test [14] the target is Nuclear receptor subfamily 1 group I member 2 (Homo sapiens) (UniProt O75469). The test can be described thus: Human pregnane X receptor (PXR) small molecule agonists, qHTS assay (AID 1346982). Note: nearly all actives have a fitted effect of over 35% in size. Note: potency is the fitted concentration of half-maximal effect. Put shortly: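 Luciferase signal from ONE-Glo (30 min, room temperature) measured activation of hPXR-driven CYP3A4 reporter expression in PXR-Luc HepG2 cells treated with compounds for 24 hr at 37 C.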

The nature of test [15]: Caspase-3/7 induction in HepG2 cells by small molecules, qHTS cell viability counter screen (AID 1346981). Note: series mostly up to about 92 µM; nearly all actives have a fitted effect of over 30% in size. Put shortly: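 HepG2, WT, 2,000 cells/well; 5 hr pre-incubation 37 C/5% CO2; compound pin-transferred from DMSO; 16 hr exposure; CellTiter-Fluor, 1 hr; fluorescence read.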
Test [16] concerns the target Acetylcholinesterase (Homo sapiens) (UniProt P22303). The test can be described thus: Acetylcholinesterase (AChE) small molecule antagonists: enzyme-based qHTS assay (AID 1347397; calls by dose curve; note: nearly all actives have a fitted effect of over 55% in size). The settings on record: Potency: AChE enzyme activity inhibition. In a few lines: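 Recombinant human AChE (50 mU/mL) preincubated with compound 30 min at room temperature; acetylthiocholine plus DTNB then added, and thiocholine formation read colorimetrically after 10 min at room temperature. DMSO served as vehicle control.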

For test [17], the target named is Nuclear receptor subfamily 1 group I member 2 (Rattus norvegicus) (UniProt Q9R1A7). The test can be described thus: Rat pregnane X receptor (rPXR) activation by small molecules, qHTS assay (AID 1346983). Note: nearly all actives have a fitted effect of over 20% in size. Conditions: rPXR luciferase reporter cells, One-Glo luminescence, 24 h; max activation: active compounds read high. In a few lines:
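Cell-based rPXR activation assay: rPXR cells, 2,000 per well, rested 5hr at 37 C, then exposed to compounds in DMSO for 24 hr at 37 C. Luciferase activity read by One-Glo luminescence after 30 min at room temperature.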

In test [18] the target is Nuclear receptor subfamily 1 group I member 2 (Homo sapiens) (UniProt O75469). The test can be described thus: CYP3A4 induction through human pregnane X receptor (PXR) by small molecules, qHTS assay (AID 1346984). Note: nearly all actives have a fitted effect of over 40% in size. Put shortly: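 Luminescence readout: luciferase signal after One-Glo (30 min, room temperature), following 3 h at 37C with 3uM final Luciferin-IPA P450 substrate. Cells were DPX-2 (HepG2, PXR/CYP3A4-luc co-transfected) dosed for 24 h.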

The target is the same in test [19]. The test can be described thus: Human pregnane X receptor (PXR) activation by small molecules, qHTS assay (AID 1346985). Note: nearly all actives have a fitted effect of over 40% in size. In a few lines: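 DPX-2 cells (HepG2 co-transfected with a PXR response element and a CYP3A4-promoter luciferase construct) were seeded at 2,000 per well, rested 5 hr at 37C, then exposed to DMSO-dissolved compounds for 24 hr. Activation was read as luciferase luminescence.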

The target in test [20] is Acetylcholinesterase (Homo sapiens) (UniProt P22303). The test can be described thus: Acetylcholinesterase (AChE) small molecule antagonists: colormetric cell-based qHTS assay (AID 1347395; calls by dose curve; note: nearly all actives have a fitted effect of over 30% in size). Put shortly: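 Cells (SH-SY5Y, 2,000 per well) are seeded and left overnight at 37 C. Compound is added for 30 min, then DTNB and acetylthiocholine for a further 90 min at 37 C before absorbance-based thiocholine detection.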

Unmarked numbers belong to inactive results. Records with an inconclusive call do not appear. Active and inactive are the calls of the source. Unless noted, calls come from the whole dose curve; as a rule, active = well fitted curve in the direction sought with a large enough effect in the repeat runs; inconclusive = weak or mixed curves; inactive = no such curve, though single readings can be large; an effect the other way counts as inactive or inconclusive.
% is set by controls: 0 for no effect and ±100 for the full control effect.

Progesterone receptor (Homo sapiens), sequence (P06401 whole entry, looked up): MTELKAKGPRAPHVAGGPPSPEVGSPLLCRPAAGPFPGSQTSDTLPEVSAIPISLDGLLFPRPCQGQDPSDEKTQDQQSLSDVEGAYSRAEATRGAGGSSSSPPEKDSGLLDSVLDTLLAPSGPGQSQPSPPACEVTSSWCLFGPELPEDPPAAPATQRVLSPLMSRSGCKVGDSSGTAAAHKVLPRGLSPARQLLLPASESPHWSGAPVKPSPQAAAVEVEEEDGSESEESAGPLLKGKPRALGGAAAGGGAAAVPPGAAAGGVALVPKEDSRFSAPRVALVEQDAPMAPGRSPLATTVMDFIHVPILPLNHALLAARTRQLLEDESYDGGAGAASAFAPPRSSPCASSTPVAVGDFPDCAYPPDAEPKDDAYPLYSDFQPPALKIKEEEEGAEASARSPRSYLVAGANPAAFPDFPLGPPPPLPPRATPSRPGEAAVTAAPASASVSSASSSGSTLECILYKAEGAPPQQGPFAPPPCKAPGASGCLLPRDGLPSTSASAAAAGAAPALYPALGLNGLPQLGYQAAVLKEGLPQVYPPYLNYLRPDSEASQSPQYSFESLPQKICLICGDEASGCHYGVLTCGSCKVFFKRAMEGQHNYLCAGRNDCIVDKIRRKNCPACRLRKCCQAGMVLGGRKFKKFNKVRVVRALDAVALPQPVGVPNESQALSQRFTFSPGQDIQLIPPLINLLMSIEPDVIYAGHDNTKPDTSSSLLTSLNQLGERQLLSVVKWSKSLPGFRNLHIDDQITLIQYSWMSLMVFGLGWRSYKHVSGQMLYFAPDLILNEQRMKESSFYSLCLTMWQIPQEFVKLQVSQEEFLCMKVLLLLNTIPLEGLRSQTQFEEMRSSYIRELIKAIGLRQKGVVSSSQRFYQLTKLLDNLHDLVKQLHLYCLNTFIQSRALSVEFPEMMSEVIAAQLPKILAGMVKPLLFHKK
Acetylcholinesterase (Homo sapiens), sequence (P22303 whole entry, looked up): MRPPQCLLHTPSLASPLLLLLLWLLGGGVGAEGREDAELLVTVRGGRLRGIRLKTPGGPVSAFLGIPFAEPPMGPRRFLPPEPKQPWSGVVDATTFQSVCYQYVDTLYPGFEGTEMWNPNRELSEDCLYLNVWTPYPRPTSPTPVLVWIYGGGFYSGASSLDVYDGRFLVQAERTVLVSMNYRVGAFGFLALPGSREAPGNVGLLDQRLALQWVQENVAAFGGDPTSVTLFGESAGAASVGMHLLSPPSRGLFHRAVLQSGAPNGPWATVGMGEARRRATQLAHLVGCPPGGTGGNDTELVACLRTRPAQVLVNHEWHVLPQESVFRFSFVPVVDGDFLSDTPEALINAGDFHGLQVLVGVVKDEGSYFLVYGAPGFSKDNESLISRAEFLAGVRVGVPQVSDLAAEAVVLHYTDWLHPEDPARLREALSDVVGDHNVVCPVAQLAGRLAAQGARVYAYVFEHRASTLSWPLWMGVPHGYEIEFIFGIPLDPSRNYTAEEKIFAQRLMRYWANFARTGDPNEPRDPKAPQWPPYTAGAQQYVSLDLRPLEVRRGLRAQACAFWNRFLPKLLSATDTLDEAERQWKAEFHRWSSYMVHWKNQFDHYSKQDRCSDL
Nuclear receptor subfamily 1 group I member 2 (Homo sapiens), sequence (O75469 whole entry, looked up): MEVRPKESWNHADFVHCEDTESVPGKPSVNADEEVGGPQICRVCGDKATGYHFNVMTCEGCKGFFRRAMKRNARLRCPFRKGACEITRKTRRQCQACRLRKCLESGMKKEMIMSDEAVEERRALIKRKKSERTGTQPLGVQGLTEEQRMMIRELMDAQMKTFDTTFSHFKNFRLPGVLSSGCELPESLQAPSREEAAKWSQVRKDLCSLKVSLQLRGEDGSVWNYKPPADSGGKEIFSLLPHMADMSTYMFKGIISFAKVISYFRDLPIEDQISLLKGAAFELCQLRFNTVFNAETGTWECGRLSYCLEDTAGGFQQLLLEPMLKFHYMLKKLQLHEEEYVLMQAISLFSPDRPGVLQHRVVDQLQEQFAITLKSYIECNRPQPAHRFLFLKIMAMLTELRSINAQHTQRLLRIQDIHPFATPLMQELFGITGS
Thyrotropin-releasing hormone receptor (Homo sapiens), sequence (P34981 whole entry, looked up): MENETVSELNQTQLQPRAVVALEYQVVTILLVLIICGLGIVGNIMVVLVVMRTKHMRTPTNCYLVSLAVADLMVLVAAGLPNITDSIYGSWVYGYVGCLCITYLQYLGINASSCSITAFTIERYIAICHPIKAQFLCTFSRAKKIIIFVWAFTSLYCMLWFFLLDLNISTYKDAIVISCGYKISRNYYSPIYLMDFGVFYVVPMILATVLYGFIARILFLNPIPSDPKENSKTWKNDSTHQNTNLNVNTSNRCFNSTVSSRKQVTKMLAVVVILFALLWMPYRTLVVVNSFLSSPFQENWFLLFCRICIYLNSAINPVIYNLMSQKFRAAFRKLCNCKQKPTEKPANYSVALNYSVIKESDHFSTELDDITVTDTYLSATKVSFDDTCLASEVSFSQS
Nuclear receptor subfamily 1 group I member 2 (Rattus norvegicus), sequence (Q9R1A7 whole entry, looked up): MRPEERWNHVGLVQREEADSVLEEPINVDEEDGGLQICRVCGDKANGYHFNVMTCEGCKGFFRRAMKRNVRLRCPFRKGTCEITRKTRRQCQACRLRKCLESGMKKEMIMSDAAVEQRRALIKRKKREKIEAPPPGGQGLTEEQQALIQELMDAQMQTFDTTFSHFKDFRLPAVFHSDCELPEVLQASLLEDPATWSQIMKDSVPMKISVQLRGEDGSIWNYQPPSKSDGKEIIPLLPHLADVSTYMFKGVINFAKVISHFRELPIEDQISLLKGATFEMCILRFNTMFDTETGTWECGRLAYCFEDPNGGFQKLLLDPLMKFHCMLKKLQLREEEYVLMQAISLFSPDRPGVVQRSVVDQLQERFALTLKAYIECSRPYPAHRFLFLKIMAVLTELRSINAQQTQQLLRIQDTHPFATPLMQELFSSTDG

Regarding `CCOc1nc(C(Cl)(Cl)Cl)ns1`, the Potency entry in test [1], in test [2], in test [3], in [4], in test [5] and in test [10] was “inactive” in each case. Besides, the Potency result in test [11], in test [12], in test [13] and in test [14] was “inactive” each time. The call in [6], in test [7], in test [8] and in test [9] was inactive.
For `O=[N+]([O-])c1cccc2cccnc12`, the Potency entry in test [1], in test [2], in test [3], in test [4], in test [5] and in test [10] was “inactive” throughout. In addition, the Potency result in [11], in [12], in test [13], in test [15] and in test [16] was “inactive” each time. Moreover, the compound was called inactive in test [6], in test [7], in test [8] and in test [9]. Moreover, in test [14], the Potency is 35.3 µM (active).
As to `O=C1c2ccccc2C(=O)c2ccccc21`, the activation in [1] was -0.0487% [at 19 µM]; in test [7], -3.6% [at 15.8 µM]; in [9], -0.0612% [at 11.8 µM]. The activity change, negative = inhibition in test [2] was 12.9% [at 18.9 µM]. In addition, the activity change, negative = cytotoxicity in [3] was 9.36% [at 18.9 µM]; in [4], 2.43% [at 19 µM]; in test [6], -4.2% [at 15.8 µM]; in [10] it was 8.57% [at 19 µM]; in test [12], 11.3% [at 19 µM]; in test [15] it was 8.77% [at 19 µM]. For the same compound, the viability change, negative = cytotoxic in test [5] is -2.72% [at 15.8 µM]. Further, the activity, negative = inhibition in test [8] is -1.2% [at 10.5 µM]; in [20], -0.352% [at 23.6 µM]. Moreover, the caspase activation in test [11] is -0.684% [at 19 µM]. Besides, the caspase-3/7 activation in test [13] was 2.01% [at 19 µM]. The max activation in [17] was 7.01%. Besides, the Potency result in [18] and in test [19] was “inactive” each time.
On to `CCOP(=O)(OCC)OP(=O)(OCC)OCC`, for which the Potency entry in test [1], in test [2], in test [3], in test [4], in test [5] and in [10] was “inactive” each time. Also, the Potency result in [11], in test [12], in [13], in test [14] and in test [16] was “inactive” throughout. The compound was classed as inactive in [6], in test [7], in [8] and in test [9].
